PubChem BioAssay (NCI)
This is part of a sample that, as a whole, favours compounds with a hit. Of some 79,000 tested, about 15% had one in any assay. Activity calls are given as the source filed them. Rule as the data show it: active = growth inhibition above about 70%; inactive = the rest.

Experiments:
[1] = NCI Yeast Anticancer Drug Screen. Data for the rad50 strain (AID 155);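 also: 0% = growth of vehicle-only cultures of the same strain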; settings: S. cerevisiae rad50 strain growth inhibition, stronger effect = higher value
Procedure, shortened: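 Compounds were tested on a yeast strain with an engineered DNA damage repair alteration; the reported value is growth inhibition normalised to vehicle treatment.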

[2] = NCI Yeast Anticancer Drug Screen. Data for the mec2-1 strain (AID 157); settings: S. cerevisiae mec2-1 strain, stronger effect = higher value
Procedure, shortened: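 Growth inhibition is read against vehicle-treated controls after compound exposure of the mec2-1 yeast strain, which is defective in DNA damage repair or cell cycle control.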

[3] = NCI Yeast Anticancer Drug Screen. Data for the sgs1 mgt1 strain (AID 161);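 also: 0% = growth of cultures given vehicle only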; settings: S. cerevisiae sgs1 mgt1 strain, stronger effect = higher value
Procedure, shortened: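 Growth of a repair-deficient yeast mutant was monitored after compound treatment and expressed as inhibition relative to vehicle-treated cultures.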

[4] = NCI Yeast Anticancer Drug Screen. Data for the cln2 rad14 strain (AID 165);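 also: 0% = growth equal to vehicle treated cultures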; settings: S. cerevisiae cln2 rad14 strain, stronger effect = higher value
Procedure, shortened: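 Growth inhibition, relative to vehicle-treated controls, is the read-out. The test organism is a yeast strain with defined genetic alterations, cln2 rad14.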

[5] = NCI Yeast Anticancer Drug Screen. Data for the bub3 strain (AID 167); settings: S. cerevisiae bub3 mutant strain, stronger effect = higher value
Procedure, shortened: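 Growth of a checkpoint-deficient yeast mutant is measured after compound exposure. Values represent inhibition relative to vehicle.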

[6] = NCI Yeast Anticancer Drug Screen. Data for the mlh1 rad18 strain (AID 175); settings: S. cerevisiae mlh1 rad18 strain growth inhibition, stronger effect = higher value
Procedure, shortened: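 Cells of a genetically altered yeast strain, deficient in DNA damage repair, were treated with compound. Their growth was then compared with that of vehicle-treated cultures to give inhibition.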

[7] = at 5.0 µM (retest, dose inferred, filed as 0.5)
[8] = at 50.0 µM (retest, dose inferred, filed as 5.0)

Measured: growth inhibition

COc1cc(N(CC(C)Br)CC(C)Br)ccc1N=Nc1ccccc1C(=O)O (centres undefined)
active: [1]; [8] 96% | [2]; [8] 95% | [3]; [8] 95% | [4]; [8] 98% | [4]; at 50.0 µM 78.2% | [5]; [8] 92% | [6]; [8] 94% | [6]; at 50.0 µM 80.2%
inactive: [1]; [7] 42% | [1]; at 50.0 µM 65.2% | [2]; [7] 26% | [2]; at 50.0 µM 29.1% | [3]; [7] 54% | [3]; at 50.0 µM 32.4% | [4]; [7] 52% | [5]; [7] 52% | [5]; at 50.0 µM 32.9% | [6]; [7] 33%

CCCCCCCCCC(=O)[O][Hg][c]1ccccc1
active: [1]; [7] 99% | [1]; [8] 99% | [1]; at 50.0 µM 71.5% | [2]; [7] 100% | [2]; [8] 99% | [2]; at 50.0 µM 99.7% | [3]; [7] 99% | [3]; [8] 100% | [3]; at 50.0 µM 99.5% | [4]; [7] 99% | [4]; [8] 99% | [4]; at 50.0 µM 99.4% | [5]; [7] 99% | [5]; [8] 98% | [5]; at 50.0 µM 99.3% | [6]; [7] 99% | [6]; [8] 99% | [6]; at 50.0 µM 99.1%

O=[N+]([O-])c1ccc(SP(=S)(c2ccccc2)c2ccccc2)c([N+](=O)[O-])c1
active: [1]; [8] 97% | [2]; [8] 98% | [3]; [8] 98% | [3]; at 50.0 µM 88.6% | [4]; [8] 96% | [4]; at 50.0 µM 83.2% | [5]; [8] 98% | [6]; [8] 99% | [6]; at 50.0 µM 70.5%
inactive: [1]; [7] 7% | [1]; at 50.0 µM 67.3% | [2]; [7] 17% | [2]; at 50.0 µM 48.3% | [3]; [7] 30% | [4]; [7] 5% | [5]; [7] 9% | [5]; at 50.0 µM 48% | [6]; [7] 28%

C[C@]12C/C(=C/O)C(=O)C(O)=C1CC[C@@H]1C2CC[C@@]2(C)C1CC[C@@H]2O (some centres undefined)
inactive: [1]; [7] 6% | [1]; [8] 56% | [2]; [7] 5% | [2]; [8] 33% | [2]; at 50.0 µM 59.4% | [3]; [7] 4% | [3]; at 50.0 µM 52.2% | [4]; [7] 6% | [4]; [8] 52% | [4]; at 50.0 µM 62.2% | [5]; [7] -39% | [6]; [7] 8%
active: [1]; at 50.0 µM 78.9% | [3]; [8] 70% | [5]; [8] 81% | [5]; at 50.0 µM 79.4% | [6]; [8] 74% | [6]; at 50.0 µM 89.2%

[Cl][Hg][c]1ccc2ccccc2c1
active: [1]; [7] 99% | [1]; [8] 98% | [1]; at 50.0 µM 85.8% | [2]; [7] 100% | [2]; [8] 97% | [2]; at 50.0 µM 89.5% | [3]; [7] 100% | [3]; [8] 98% | [3]; at 50.0 µM 90.9% | [4]; [7] 100% | [4]; [8] 97% | [4]; at 50.0 µM 89.3% | [5]; [7] 99% | [5]; [8] 97% | [5]; at 50.0 µM 88.1% | [6]; [7] 100% | [6]; [8] 97%

CC(=O)[O-].O=[N+]([O-])c1ccc([O-])c(C=NCCN=Cc2cc([N+](=O)[O-])ccc2[O-])c1.[Mn+3]
active: [1]; [8] 96% | [1]; at 50.0 µM 91.8% | [2]; [8] 98% | [2]; at 50.0 µM 79.2% | [3]; [8] 93% | [3]; at 50.0 µM 91.6% | [4]; [8] 95% | [5]; [8] 94% | [5]; at 50.0 µM 88.5% | [6]; [8] 97% | [6]; at 50.0 µM 93.3%
inactive: [1]; [7] 15% | [2]; [7] -2% | [3]; [7] 10% | [4]; [7] 19% | [4]; at 50.0 µM 48.2% | [5]; [7] 1% | [6]; [7] 12%

ClCc1ccncc1
active: [1]; [8] 73% | [5]; [8] 73%
inactive: [1]; [7] 38% | [1]; at 50.0 µM 54.9% | [2]; [7] 26% | [2]; [8] 46% | [2]; at 50.0 µM 47.2% | [3]; [7] 55% | [3]; [8] 69% | [3]; at 50.0 µM 69.4% | [4]; [7] 38% | [4]; [8] 57% | [4]; at 50.0 µM 51% | [5]; [7] 31% | [5]; at 50.0 µM 58% | [6]; [7] 25% | [6]; [8] 66% | [6]; at 50.0 µM 57.6%

[pH]1p2[pH]p3p1p3[pH]2.c1cc[c]([Ge]([c]2ccccc2)[c]2ccccc2)cc1.c1cc[c]([Ge]([c]2ccccc2)[c]2ccccc2)cc1.c1cc[c]([Ge]([c]2ccccc2)[c]2ccccc2)cc1
inactive: [1]; [7] 10% | [1]; at 50.0 µM 2.35% | [2]; [7] 20% | [2]; at 50.0 µM 59.3% | [3]; [7] 18% | [3]; at 50.0 µM 4.75% | [4]; [7] 8% | [4]; [8] 44% | [4]; at 50.0 µM 37.8% | [5]; [7] 9% | [5]; [8] 66% | [5]; at 50.0 µM -1% | [6]; [7] 19% | [6]; at 50.0 µM 18.4%
active: [1]; [8] 82% | [2]; [8] 74% | [3]; [8] 78% | [6]; [8] 71%

CN(C)c1ccc(N=Nc2cccc(C(=O)[O-])c2)cc1.CN(C)c1ccc(N=Nc2cccc(C(=O)[O-])c2)cc1.NC1CCCCC1N.O=[N+]([O-])O.[Pt+4]
active: [1]; [8] 98% | [1]; at 50.0 µM 91% | [2]; [8] 98% | [2]; at 50.0 µM 91.7% | [3]; [8] 99% | [3]; at 50.0 µM 93.2% | [4]; [8] 97% | [5]; [8] 98% | [5]; at 50.0 µM 81.5% | [6]; [8] 97% | [6]; at 50.0 µM 92%
inactive: [1]; [7] 1% | [2]; [7] 21% | [3]; [7] 23% | [4]; [7] 28% | [4]; at 50.0 µM 44.1% | [5]; [7] 45% | [6]; [7] 41%

COc1ccc2c(ccc3oc([N+](=O)[O-])cc32)c1
inactive: [5]; at 50.0 µM 68%
active: [1]; [7] 93% | [1]; [8] 95% | [1]; at 50.0 µM 85.9% | [2]; [7] 96% | [2]; [8] 97% | [2]; at 50.0 µM 91% | [3]; [7] 93% | [3]; [8] 94% | [3]; at 50.0 µM 79.8% | [4]; [7] 97% | [4]; [8] 96% | [4]; at 50.0 µM 85.2% | [5]; [7] 87% | [5]; [8] 91% | [6]; [7] 95% | [6]; [8] 96% | [6]; at 50.0 µM 84.2%
